According to PubChem BioAssay AID602281 (The Scripps Research Institute Molecular Screening Center, 2012):
Hit rate of the full screen: of about 360,000 compounds, about 2,900 (0.81%) were called active. This is one part of a sample in which actives are shown more often than they occur.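 How the source made its calls: active means inhibition above the mean inhibition across every tested compound plus 3 SD (cut at about 22% in these data); inactive means the rest.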

Target: Perilipin-5 (Homo sapiens) + 1-acylglycerol-3-phosphate O-acyltransferase ABHD5 (Homo sapiens) (UniProt Q00G26+Q8WTS1)
Sequence (Q00G26 whole entry, looked up): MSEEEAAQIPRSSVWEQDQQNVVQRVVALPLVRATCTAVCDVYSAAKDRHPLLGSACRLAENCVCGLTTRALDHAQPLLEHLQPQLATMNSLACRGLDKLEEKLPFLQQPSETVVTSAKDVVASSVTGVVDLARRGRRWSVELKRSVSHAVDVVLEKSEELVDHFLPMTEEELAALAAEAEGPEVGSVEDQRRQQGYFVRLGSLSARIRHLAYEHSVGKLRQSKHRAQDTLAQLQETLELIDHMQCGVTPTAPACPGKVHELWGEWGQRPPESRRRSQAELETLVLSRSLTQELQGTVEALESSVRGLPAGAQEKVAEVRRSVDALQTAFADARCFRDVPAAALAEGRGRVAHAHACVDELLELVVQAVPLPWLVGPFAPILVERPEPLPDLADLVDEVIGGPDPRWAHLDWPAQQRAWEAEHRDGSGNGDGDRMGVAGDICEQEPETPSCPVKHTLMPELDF
Sequence (Q8WTS1 whole entry, looked up): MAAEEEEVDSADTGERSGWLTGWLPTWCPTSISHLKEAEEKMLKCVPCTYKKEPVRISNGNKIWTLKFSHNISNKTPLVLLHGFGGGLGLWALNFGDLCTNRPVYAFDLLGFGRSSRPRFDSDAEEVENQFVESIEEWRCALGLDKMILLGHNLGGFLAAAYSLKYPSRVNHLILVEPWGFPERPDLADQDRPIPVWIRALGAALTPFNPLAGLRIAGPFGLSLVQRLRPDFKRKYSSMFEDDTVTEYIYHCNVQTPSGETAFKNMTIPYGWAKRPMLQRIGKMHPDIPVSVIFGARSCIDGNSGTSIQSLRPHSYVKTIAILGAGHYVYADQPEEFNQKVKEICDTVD
Test: blockers of ABHD5 binding to perilipin-5 – cell lysate, split luciferase complementation, luminescence, primary screen (AID 602281);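 further: 0% = DMSO only wells and the 100% control is not disclosed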
Settings: Split G. princeps luciferase complementation, 4 h, at 4 µM, active compounds read high

Structure (SMILES)	inhibition
COC(C[C@@H](O)[C@H](C)[C@H](O)COCc1ccccc1)OC	-4.38% (inactive)
COCCN1CCn2c(nc3cc(NS(C)(=O)=O)ccc32)C1	3.04% (inactive)
Cc1ccc(N(C(=O)c2ccc(CN3CCOCC3)o2)C(C(=O)NCCC(C)C)c2cccs2)c(C)c1 (stereo unspecified)	5.44% (inactive)
CC1CSc2nnc(CCc3ccccc3)n21 (stereo unspecified)	0.6% (inactive)
CCOc1ccccc1NC(=S)C(=C([O-])c1ccc2c(c1)OCCO2)[n+]1ccc(CC)cc1	-7.74% (inactive)
O=C(COc1nsnc1N1CCOCC1)Nc1ccccc1Cl	0.63% (inactive)
O=C(/C(=C/c1cccc(Cl)c1)c1nc2ccccc2[nH]1)c1ccccc1	23.3% (active)
Cc1cc(C)nc(S/C=C/C(=O)c2ccccc2)n1	65.4% (active)
Cc1cc(C(=O)NCCc2ccc(Cl)cc2)n(-c2ccccc2)n1	1.98% (inactive)
Cc1cccc(C)c1NC(=O)CCCSc1nnc(-c2ccco2)n1-c1ccccc1	-1.49% (inactive)
C=C(C)C(=O)Nc1cccc(C2=NOC3(C2)C[C@H](C(N)=O)N(C(=O)C(c2ccccc2)c2ccccc2)C3)c1 (stereo partly specified)	0.12% (inactive)
COC(=O)C[C@H]1C[C@@H]2c3cc(NC(=O)Nc4ccccc4)ccc3O[C@@H]2[C@@H](CO)O1	3.8% (inactive)
Cc1ccc2c(c1)N(CC(=O)N1CCC(C)CC1)C(=O)c1cccnc1O2	-5.07% (inactive)
Cc1ccc(-c2ccc(CN3C(C(C)C)C(=O)N(Cc4cn(CCC5OCCCO5)nn4)CCS3(=O)=O)cc2)cc1 (stereo unspecified)	-3.62% (inactive)
CC1CC(C)CN(CC(=O)Nc2ccc(S(N)(=O)=O)cc2)C1 (stereo unspecified)	-3.77% (inactive)
Cc1c(NC(=O)c2cc(-c3ccc(Cl)s3)nc3ccccc23)c(=O)n(-c2ccccc2)n1C	0.07% (inactive)
CCC(CC)C(C(=O)NC1CCCC1)N1CCN(c2cc(C)nc3ccccc23)CC1 (stereo unspecified)	1.05% (inactive)
Cc1ccc(C(c2sc3nc(C)nn3c2O)N2CCN(c3ccccc3)CC2)cc1 (stereo unspecified)	2.33% (inactive)
COc1ccc(NC(=O)CN(C)C(=O)/C=C/c2cn(Cc3ccccc3)nc2-c2cccnc2)cc1	0.58% (inactive)
CC[C@H](C)C(=O)N[C@H]1CCCN1C(=O)/C=C/c1ccccc1	1.82% (inactive)
CCOCN(C(=O)Cn1c(C(C)O)nc2ccccc21)c1c(C)cccc1CC (stereo unspecified)	-2.38% (inactive)
COc1ccc(-c2nnc3n2CCCCC3)cc1	2.02% (inactive)
O=C(NNC(=S)Nc1ccccc1)c1cccc(S(=O)(=O)N2CCOCC2)c1	-0.88% (inactive)
Cc1cc(-c2n[nH]c(=S)n2/N=C/C(Br)=C/c2ccccc2)n[nH]1	62.1% (active)
O=C(c1cccnc1)N(c1cc2sc(=O)oc2c2ccccc12)S(=O)(=O)c1ccccc1	55.9% (active)
O=[N+]([O-])c1c(NCCO)cc(Sc2nc3ccccc3s2)c2nonc12	42.8% (active)
